What all share (assay): NCI-60 one-dose screen, 48 h (100 = growth as untreated, 0 = no growth, -100 = all killed)
One assay deals with NCI-H23 lung. Conditions: 10 µM unless noted.
The next assay relates to NCI-H226 lung. Conditions: 10 µM unless noted.
In the next assay the test system is NCI-H322M lung. Conditions: 10 µM unless noted.
The test system of a further assay is HOP-92 NSCLC. Conditions: 10 µM.
For the next assay, the system named is A549/ATCC NSCLC. The conditions noted are these: 10 µM unless noted.
For another assay, the system named is 786-0 renal. Conditions: 10 µM unless noted.
The next assay concerns COLO 205 colon. The conditions noted are these: 10 µM unless noted.
A further assay relates to DU-145 prostate. The conditions noted are these: 10 µM unless noted.
Another assay relates to K-562 leukemia. The conditions noted are these: 10 µM unless noted.
The subject of another assay is MALME-3M melanoma. Conditions: 10 µM unless noted.
The subject of another assay is MDA-MB-231 breast. The conditions noted are these: 10 µM unless noted.
Another assay has as its system RXF 393 renal. Conditions: 10 µM unless noted.
Another assay relates to SF-268 CNS. Conditions: 10 µM unless noted.
Another assay concerns SF-295 CNS. Conditions: 10 µM unless noted.
Another assay concerns SF-539 CNS. The conditions noted are these: 10 µM unless noted.
The test system of the next assay is UACC-257 melanoma. The conditions noted are these: 10 µM unless noted.
For another assay, the system named is M14 melanoma. Conditions: 10 µM unless noted.
The subject of the next assay is NCI-H522 lung. The conditions noted are these: 10 µM.
A further assay relates to NCI-H460 lung. The conditions noted are these: 10 µM unless noted.

Compounds without any hit were thinned out: in the full panel of roughly 83,000, 20% have a hit.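 Plates (96-well) were seeded with cells, treated with compound at one concentration, and incubated for 48 hours before percent growth was determined.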 Unmarked numbers belong to inactive results. Calls of active or inactive are those of the source. The calls were made as follows: active = growth percent below 10; inactive = the rest.

With `CCN(CC)CCCNc1c2ccc(Cl)cc2nc2ccc(OC)cc12`, the growth in the assay with NCI-H23 lung was -34.9% (active); with NCI-H226 lung, -6.37% (active); in the assay with NCI-H322M lung, -18.9% (active); in the assay on HOP-92 NSCLC, -27.8% (active); in the assay on A549/ATCC NSCLC, -32.4% (active); in the assay with 786-0 renal, 9.99% (active). In addition, the growth in the assay with COLO 205 colon was -72.3% (active); in the assay on DU-145 prostate it was 5.08% (active); with K-562 leukemia, -21.9% (active); with MALME-3M melanoma, -59.7% (active); in the assay with MDA-MB-231 breast, -39.5% (active); in the assay on RXF 393 renal, -57.9% (active). For the same compound, the growth is -10.1% (active) with SF-268 CNS; -21.7% (active) in the assay with SF-295 CNS; -65.7% (active) in the assay with SF-539 CNS; 33.4% with UACC-257 melanoma; -79% (active) in the assay with M14 melanoma.

With `C#CCCCCCCC[C@@H]1OC(=O)[C@H]([C@@H](C)CC)NC(=O)[C@H]([C@@H](C)CC)NC(=O)CC(=O)[C@@H]1C`, the growth is 99.8% with NCI-H23 lung; 89% with NCI-H226 lung; 99.6% in the assay with NCI-H322M lung; 78.1% in the assay with HOP-92 NSCLC; 92.5% in the assay on NCI-H522 lung; 105% with A549/ATCC NSCLC. Moreover, the growth in the assay on 786-0 renal is 101%; with COLO 205 colon, 112%; in the assay with DU-145 prostate, 106%; in the assay on K-562 leukemia it was 96.5%; in the assay with MALME-3M melanoma it was 92.9%; with MDA-MB-231 breast, 89.9%. The growth in the assay with RXF 393 renal was 104%; in the assay on SF-268 CNS, 91.9%; in the assay with SF-295 CNS, 98.9%; with SF-539 CNS, 97.5%; with UACC-257 melanoma, 117%; in the assay on M14 melanoma, 93.9%.

In the case of `O=C1/C(=C\c2cn(-c3nc(N4CCOCC4)nc(N4CCOCC4)n3)c3ccccc23)c2ccccc2N1c1c(Cl)cccc1Cl`, the growth with NCI-H23 lung was 79.7%; in the assay on NCI-H226 lung, 60.1%; with NCI-H322M lung, 28.2%; in the assay with NCI-H460 lung it was 40.8%; in the assay with HOP-92 NSCLC it was 3.38% (active); with A549/ATCC NSCLC, 68.4%. For the same compound, the growth is 29.5% in the assay with 786-0 renal; 57.1% with DU-145 prostate; 80.6% with K-562 leukemia; 95.6% in the assay on MALME-3M melanoma; 76.9% in the assay with MDA-MB-231 breast; -10.8% (active) with RXF 393 renal. Also, the growth in the assay with SF-268 CNS is 57.8%; in the assay on SF-295 CNS, 37.6%; with SF-539 CNS, 63%; with UACC-257 melanoma, 80.7%; in the assay on M14 melanoma it was 78.2%.

In the case of `Clc1ccc(N/N=C/c2ccccn2)nc1`, the growth in the assay with NCI-H23 lung is 6.51% (active); with NCI-H226 lung it was -12.3% (active); in the assay with NCI-H322M lung it was 23.6%; in the assay with HOP-92 NSCLC it was 39.7%; in the assay on A549/ATCC NSCLC, 11.2%; in the assay on 786-0 renal, 7.14% (active). The growth with COLO 205 colon was 13.6%; with DU-145 prostate, 19.2%; in the assay on K-562 leukemia, 10.8%; in the assay on MALME-3M melanoma, 1.36% (active); with MDA-MB-231 breast, 34.5%; in the assay on RXF 393 renal it was 16.2%. Moreover, the growth is 6.56% (active) with SF-268 CNS; 1.61% (active) with SF-295 CNS; 1.62% (active) in the assay with SF-539 CNS; 1.06% (active) with UACC-257 melanoma; -25.7% (active) in the assay with M14 melanoma.

In the case of `CCC(C)C1NC(=O)C(CC(C)C)NC(=O)C(C)NC(=O)C(C(C)C)NC(=O)C(CCCCN)NC(=O)C(CC(C)C)NC(=O)C(C(C)C)NC(=O)[C@H](C)NC(=O)C(C(C)CC)NC(=O)C(CCCN=C(N)N)NC(=O)C(CCCCN)NC(=O)C(CCCN=C(N)N)NC(=O)C(CCCCN)NC(=O)C([C@H](C)CC)NC(=O)C(CCCCN)NC1=O` (some centres not stated), the growth in the assay on NCI-H23 lung was 8.22% (active); in the assay on NCI-H226 lung, 44.9%; with NCI-H322M lung, 64.9%; with HOP-92 NSCLC, -21.8% (active); in the assay with A549/ATCC NSCLC, 22.3%; in the assay on 786-0 renal, 10.5%. Further, the growth is -73% (active) with COLO 205 colon; 23.8% with DU-145 prostate; 8.83% (active) with K-562 leukemia; 15.2% with MALME-3M melanoma; -0.693% (active) in the assay on MDA-MB-231 breast; 33% in the assay on RXF 393 renal. The growth in the assay on SF-268 CNS was 20.3%; with SF-295 CNS, 21.4%; with SF-539 CNS it was 67.2%; in the assay on UACC-257 melanoma, 1.31% (active); with M14 melanoma it was 17.7%.

For the compound `CC(=O)Nc1ccc(CC#N)cc1Br`, the growth in the assay on NCI-H23 lung was 110%; with NCI-H226 lung, 96.4%; with NCI-H322M lung, 105%; in the assay with HOP-92 NSCLC it was 94%; with NCI-H522 lung, 92.9%; with A549/ATCC NSCLC it was 103%. Also, the growth in the assay with 786-0 renal is 101%; with COLO 205 colon, 109%; with DU-145 prostate, 107%; with K-562 leukemia, 111%; in the assay with MALME-3M melanoma, 101%; in the assay on MDA-MB-231 breast it was 112%. The growth with SF-268 CNS is 106%; in the assay on SF-295 CNS, 105%; with SF-539 CNS it was 103%; in the assay with UACC-257 melanoma, 103%; in the assay on M14 melanoma it was 105%.

On to `CCOC(=O)NC1=NCC(C)(C)S1`, for which the growth in the assay on NCI-H23 lung is 102%; in the assay on NCI-H226 lung it was 97.2%; in the assay on NCI-H322M lung, 101%; in the assay on HOP-92 NSCLC, 111%; in the assay on NCI-H522 lung it was 87.3%; with A549/ATCC NSCLC, 100%. Moreover, the growth in the assay on 786-0 renal was 104%; with COLO 205 colon, 117%; in the assay with DU-145 prostate it was 107%; in the assay with K-562 leukemia, 88.4%; with MALME-3M melanoma, 103%; in the assay on MDA-MB-231 breast it was 101%. Besides, the growth in the assay on RXF 393 renal is 111%; with SF-268 CNS, 97.8%; in the assay with SF-295 CNS, 98.7%; with SF-539 CNS, 110%; in the assay with UACC-257 melanoma, 103%; in the assay on M14 melanoma it was 103%.

`CC1Cc2cc(F)ccc2-n2cccc21` (configuration not stated): the growth in the assay with NCI-H23 lung is 98.5%; with NCI-H226 lung, 154%; in the assay on NCI-H322M lung it was 100%; with HOP-92 NSCLC it was 73.8%; in the assay with A549/ATCC NSCLC, 104%; in the assay on 786-0 renal it was 111%. The growth was 106% with DU-145 prostate; 108% in the assay with K-562 leukemia; 101% in the assay on MALME-3M melanoma; 94% with MDA-MB-231 breast; 136% in the assay on RXF 393 renal; 110% in the assay with SF-268 CNS. Further, the growth with SF-295 CNS is 104%; in the assay on SF-539 CNS, 101%; in the assay with UACC-257 melanoma it was 101%; in the assay with M14 melanoma it was 111%.

The values above are taken from PubChem BioAssay (NCI).
